# According to PubChem BioAssay (Tox21):
# Inconclusive results are not listed. Active and inactive are the calls of the source. Calls come from the whole dose curve; as a rule, active = well fitted activation curve with a large enough effect in the repeat runs; inconclusive = weak or mixed curves; inactive = no such curve, though single readings can be large or run the other way.
# Experiment: qHTS assay for small molecules that induce genotoxicity in human embryonic kidney cells expressing luciferase-tagged ATAD5 (AID 651632); note: nearly all actives have a fitted effect of over 15% in size
# Conditions: HEK293T ATAD5-luciferase induction, 16 h; series mostly up to 83.3 µM; activation: at the top concentration
# Method in brief: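 HEK293T cells carrying a luciferase reporter tagged to ATAD5 were exposed to compound or DMSO vehicle for 16 hr at 37C, 5% CO2. Amplite was added, and after 30 min at room temperature luciferase activity was read as a marker of ATAD5 induction.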
# % is set by controls: 0 for no effect and ±100 for the full control effect; potency is the fitted concentration of half-maximal effect.
Structure (SMILES),activation,Potency
CCc1ccc(C)cc1,0.675% (inactive),
Cc1ccc(Cl)cc1N,-2.97% [at 95.3 µM] (inactive),
Cc1ccc(NC(=O)N(C)C)cc1NC(=O)N(C)C,1.39% (inactive),
O=P(O)(O)Oc1ccccc1,2.94% (inactive),
COc1ccc(-c2cc(C(F)F)nn2-c2ccc(S(N)(=O)=O)cc2)cc1F,5.1% (inactive),
CCO[Si](C)(CCCOCC1CO1)OCC (stereo not drawn),1.98% (inactive),
CNS(=O)(=O)c1cc(C(=O)N2CCC(CCN3C4CCC3CC(n3c(C)nc5ccccc53)C4)(c3cccc(F)c3)CC2)c(Cl)cc1F (stereo not drawn),-9.92% (inactive),
Cc1c[nH]c2ccccc12,-2.33% (inactive),
Nc1nc(-c2ccc([N+](=O)[O-])cc2)cs1,3.9% [at 95.3 µM] (inactive),
CC(C)COC(=O)COc1cc(Cl)c(Cl)cc1Cl,-3.56% (inactive),
Cc1ccc(N(CCO)CCO)cc1,1.83% (inactive),
Nc1nc2ccc(OC(F)(F)F)cc2s1,,11.9 µM (active)
COC(=O)CC(C(C)=O)C(=O)OC (stereo not drawn),0.986% (inactive),
Cc1c(C2(c3cc(Br)c(O)c(Br)c3C)OS(=O)(=O)c3ccccc32)cc(Br)c(O)c1Br,-13.2% (inactive),
CN(C)CC/C=C1\c2ccccc2Sc2ccc(Cl)cc21,-6.27% (inactive),
O=[N+]([O-])C1(Br)COCOC1,2.97% (inactive),
CSSc1ccoc1C,-2.68% (inactive),
CCOC(=O)C(C)O (stereo not drawn),-3.29% [at 95.3 µM] (inactive),
O=C(O)CCC(=O)c1ccc(-c2ccccc2)cc1,5.68% [at 39.1 µM] (inactive),
CNc1c2c(nn1C)CCCC2,1.72% (inactive),
CCN(Cc1cccc(S(=O)(=O)O)c1)c1ccc(C(=C2C=CC(=[N+](CC)Cc3cccc(S(=O)(=O)O)c3)C=C2)c2ccccc2S(=O)(=O)[O-])cc1,-10.5% (inactive),
Nc1ccn([C@H]2CS[C@@H](CO)O2)c(=O)n1,,inactive
Cc1ccc2nc(N)[nH]c(=O)c2c1Sc1ccncc1,4.28% (inactive),
CCCCCCCC(=O)OCCCCCC,2.82% (inactive),
C[C@@H]1[C@H](O)[C@@H](C)/C=C/C=C\C=C\C=C\C=C\C=C\C=C\[C@H](O[C@@H]2O[C@H](C)[C@@H](O)[C@H](N)[C@@H]2O)C[C@@H]2O[C@](O)(C[C@@H](O)C[C@@H](O)[C@H](O)CC[C@@H](O)C[C@@H](O)CC(=O)O[C@H]1C)C[C@H](O)[C@H]2C(=O)O (stereo in doubt),,inactive
COc1ccc(-n2nc(C(F)F)cc2-c2ccc(S(C)=O)cc2)cc1 (stereo not drawn),3.41% (inactive),
CCN(CC)CCOC(=O)C(c1ccccc1)c1ccccc1,-2.2% (inactive),
O=c1[nH]c2cc(C(F)(F)F)c(N3CCOCC3)cc2n(CP(=O)(O)O)c1=O,1.31% (inactive),
